The source of these data is the supplement of paper PMC8285479.

Structures can show the parent of a compound that is named as a salt. ± gives the standard deviation of the averaged measurements. The full ranking holds about 1,900 compounds; the median of “normalised cell viability (NPI; 0 = phenylarsine oxide control, 1 = DMSO control)” is about 1, and the lowest 2% start at about 0.039. Shown is part of a subset that was picked to be rich in the lowest values.

In the assay the test system is NCI-H1944. The experiment in a line: normalised cell viability (NPI; 0 = phenylarsine oxide control, 1 = DMSO control) (fraction of DMSO control); NCI-H1944 is a non-small cell lung cancer line; higher = more viable cells (less compound toxicity). As to conditions: 6 days.
Where [1] appears, read: glucocorticoid arm: hydrocortisone 2.75 uM co-treatment, compound 1 µM.
The mark [2] stands for this setting: glucocorticoid arm: hydrocortisone 2.75 uM co-treatment, compound 5 µM.
Setting [3] is: glucocorticoid arm: hydrocortisone 2.75 uM pre-treated 2 days and continued, compound 1 µM.
[4] abbreviates: glucocorticoid arm: hydrocortisone 2.75 uM pre-treated 2 days and continued, compound 5 µM.
[5] abbreviates: glucocorticoid arm: vehicle, compound 1 µM.
Where [6] appears, read: glucocorticoid arm: vehicle, compound 5 µM.
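Also: CTB read-out in 384-well plates, triplicate wells, NPI normalised per plate against 1 µM phenylarsine oxide (0) and 0.1% DMSO (1) controls.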

As for `NC(CCP(=O)(O)O)C(=O)O` (racemic) [(±)-2-Amino-4-phosphonobutyric acid], the normalised cell viability by setting is: under setting [1], 0.9883 ± 0.0042; under setting [2], 0.998 ± 0.0017; under setting [3], 1.01 ± 0.014; under setting [4], 1 ± 0.042; under setting [5], 0.9923 ± 0.0071; under setting [6], 0.9973 ± 0.0025.

For `N[C@H](C(=O)O)c1cc(O)no1` (racemic) [(±)-Ibotenic acid], the normalised cell viability under setting [1] is 1.002 ± 0.0072; the normalised cell viability under setting [2] turned out to be 1 ± 0.032; the normalised cell viability under setting [3] is 0.991 ± 0.024; the normalised cell viability under setting [4] was 1.04 ± 0.096; the normalised cell viability under setting [5] amounted to 0.9837 ± 0.0055; the normalised cell viability under setting [6] came to 0.987 ± 0.012.

For `Oc1cc2c(cc1O)[C@H]1c3ccccc3CN[C@@H]1CC2` (racemic) [Dihydrexidine hydrochloride], the normalised cell viability by setting is: under setting [1], 1.002 ± 0.0068; under setting [2], 0.995 ± 0.005; under setting [3], 1.002 ± 0.0076; under setting [4], 0.994 ± 0.018; under setting [5], 0.9917 ± 0.0059; under setting [6], 0.9897 ± 0.0031.

Regarding `CS(=N)(=O)CC[C@H](N)C(=O)O` (stereo partly drawn) [L-Methionine sulfoximine], the normalised cell viability under setting [1] worked out at 1.003 ± 0.0058; the normalised cell viability under setting [2] was 1.01 ± 0.024; the normalised cell viability under setting [3] was found to be 0.998 ± 0.01; the normalised cell viability under setting [4] amounted to 0.948 ± 0.093; the normalised cell viability under setting [5] came to 0.9987 ± 0.0023; the normalised cell viability under setting [6] worked out at 1 ± 0.013.

In the case of `NC(Cn1oc(=O)[nH]c1=O)C(=O)O` (single isomer, unassigned; (+)) [(+)-Quisqualic acid], the normalised cell viability runs as follows: under setting [1], 1.01 ± 0.01; under setting [2], 0.973 ± 0.028; under setting [3], 1.01 ± 0.031; under setting [4], 1.01 ± 0.021; under setting [5], 1.01 ± 0.012; under setting [6], 1.005 ± 0.0087.

As to `CN1CCN(c2ccc([N+](=O)[O-])c3no[n+]([O-])c23)CC1`, the normalised cell viability runs as follows: under setting [1], 0.984 ± 0.015; under setting [2], 1.04 ± 0.011; under setting [3], 0.993 ± 0.0076; under setting [4], 1.01 ± 0.01; under setting [5], 0.984 ± 0.011; under setting [6], 0.988 ± 0.01.

As to `O=C(N[C@H]1CN2CCC1CC2)c1ccc(Cl)cc1`, the normalised cell viability worked out at 1.02 ± 0.01 under setting [1]; 1.01 ± 0.022 under setting [2]; 1.023 ± 0.0058 under setting [3]; 1.02 ± 0.015 under setting [4]; 0.998 ± 0.0035 under setting [5]; 1.013 ± 0.0058 under setting [6].

`O=c1[nH]c2ccc(Cl)cc2c(N[C@@H]2CN3CCC2CC3)c1-c1nc2ccccc2[nH]1`: the normalised cell viability reads like this: under setting [1], 0.43 ± 0.0081; under setting [2], 0.0244 ± 0.0034; under setting [3], 0.717 ± 0.02; under setting [4], 0.0576 ± 0.015; under setting [5], 0.0195 ± 0.0053; under setting [6], 0.00294 ± 0.0014.

In the case of `C[C@@]12N[C@@H](Cc3ccccc31)c1ccccc12` [(-)-MK-801 hydrogen maleate], the normalised cell viability is, setting by setting: under setting [1], 1.01 ± 0.01; under setting [2], 1.02 ± 0.026; under setting [3], 1.013 ± 0.0058; under setting [4], 1.05 ± 0.094; under setting [5], 0.992 ± 0.0092; under setting [6], 1 ± 0.017.

In the case of `C[C@@]12N[C@@H](Cc3ccccc31)c1ccccc12` [(-)-MK 801 Maleate], the normalised cell viability reads like this: under setting [1], 1.023 ± 0.0058; under setting [2], 1.02; under setting [3], 1.02 ± 0.011; under setting [4], 1.03 ± 0.015; under setting [5], 1.01; under setting [6], 1.01.

Regarding `CC1Cc2cc3c(cc2C(c2ccc(N)cc2)=NN1)OCO3` (stereo not drawn), the normalised cell viability turned out to be 1.01 ± 0.01 under setting [1]; 1.02 ± 0.021 under setting [2]; 1.01 under setting [3]; 1.01 ± 0.037 under setting [4]; 0.9943 ± 0.0035 under setting [5]; 0.9943 ± 0.006 under setting [6].

As to `COc1ccc2c(c1)[C@@]13CCCC[C@H]1[C@@H](C2)NCC3` [3-Methoxymorphinan hydrochloride], the normalised cell viability runs as follows: under setting [1], 1.013 ± 0.0058; under setting [2], 0.989 ± 0.03; under setting [3], 1.02 ± 0.015; under setting [4], 1.06 ± 0.058; under setting [5], 1.003 ± 0.0058; under setting [6], 1.01 ± 0.01.

Take `CC1(C(=O)O)C2CCC(O2)C1(C)C(=O)O` (stereo not drawn) [Cantharidic Acid]: the normalised cell viability reads like this: under setting [1], 0.983 ± 0.016; under setting [2], 0.0223 ± 0.0017; under setting [3], 1.06 ± 0.015; under setting [4], 0.137 ± 0.087; under setting [5], 0.965 ± 0.025; under setting [6], 0.0108 ± 0.0036.

With `O=C(O)[C@@H]1[C@H](C(=O)O)[C@H]2CC[C@@H]1O2` [Endothall], the normalised cell viability under setting [1] is 1.01 ± 0.01; the normalised cell viability under setting [2] came to 1.05 ± 0.01; the normalised cell viability under setting [3] was found to be 1.007 ± 0.0058; the normalised cell viability under setting [4] was 1.07 ± 0.015; the normalised cell viability under setting [5] came out at 0.9967 ± 0.0025; the normalised cell viability under setting [6] was 1.007 ± 0.0058.

In the case of `C[C@@H]1O[C@H](C[N+](C)(C)C)C[C@H]1O` (racemic) [(±)-Muscarine chloride], the normalised cell viability under setting [1] came out at 1.02 ± 0.011; the normalised cell viability under setting [2] was 1.03 ± 0.035; the normalised cell viability under setting [3] is 1.01 ± 0.015; the normalised cell viability under setting [4] turned out to be 1.05 ± 0.085; the normalised cell viability under setting [5] turned out to be 0.9963 ± 0.0047; the normalised cell viability under setting [6] was determined as 1 ± 0.014.

`OC1CCCCC1N1CCC(c2ccccc2)CC1` (racemic) [(±)-Vesamicol hydrochloride]: the normalised cell viability under setting [1] worked out at 0.9747 ± 0.0049; the normalised cell viability under setting [2] is 0.91 ± 0.021; the normalised cell viability under setting [3] came out at 0.875 ± 0.21; the normalised cell viability under setting [4] turned out to be 0.978 ± 0.022; the normalised cell viability under setting [5] came to 0.9897 ± 0.0025; the normalised cell viability under setting [6] was 0.9897 ± 0.0076.

In the case of `CC[C@@]1(O)C(=O)OCc2c1cc1n(c2=O)Cc2cc3ccccc3nc2-1` [(S)-(+)-Camptothecin], the normalised cell viability under setting [1] came to 0.066 ± 0.014; the normalised cell viability under setting [2] was found to be 0.00107 ± 0.0017; the normalised cell viability under setting [3] stood at 0.328 ± 0.025; the normalised cell viability under setting [4] is 0.0202 ± 0.0036; the normalised cell viability under setting [5] was found to be 0.0279 ± 0.0022; the normalised cell viability under setting [6] is -0.000721 ± 0.0022.

For `Cc1ccccc1-n1c(Cn2cnc3c(N)ncnc32)nc2cccc(C)c2c1=O`, the normalised cell viability worked out at 1.003 ± 0.0058 under setting [1]; 1.02 ± 0.028 under setting [2]; 1 ± 0.015 under setting [3]; 1.02 ± 0.031 under setting [4]; 1 ± 0.017 under setting [5]; 1.01 ± 0.011 under setting [6].

Take `C=CCN1CC[C@]23CCCC[C@H]2[C@H]1Cc1ccc(O)cc13` [Levallorphan tartrate]: the normalised cell viability is, setting by setting: under setting [1], 1 ± 0.0089; under setting [2], 1 ± 0.023; under setting [3], 1.003 ± 0.0058; under setting [4], 1.06 ± 0.064; under setting [5], 0.9917 ± 0.0025; under setting [6], 0.863 ± 0.23.

For the molecule `N=C(NCCC[C@H](N)C(=O)O)N[N+](=O)[O-]` [NG-Nitro-L-arginine], the normalised cell viability is, setting by setting: under setting [1], 1.003 ± 0.0058; under setting [2], 1.01 ± 0.022; under setting [3], 1.01 ± 0.017; under setting [4], 0.86 ± 0.24; under setting [5], 1 ± 0.012; under setting [6], 1.001 ± 0.0085.

With `C=CCN1CCc2cccc3c2[C@H]1Cc1ccc(O)c(O)c1-3` [R(-)-N-Allylnorapomorphine hydrobromide], the normalised cell viability stood at 0.992 ± 0.0052 under setting [1]; 0.949 ± 0.0089 under setting [2]; 0.988 ± 0.011 under setting [3]; 0.968 ± 0.02 under setting [4]; 0.9917 ± 0.0042 under setting [5]; 0.9757 ± 0.0015 under setting [6].

Regarding `CNc1ccc2oc(C[C@H]3O[C@@]4(CC[C@H]3C)O[C@H]([C@H](C)C(=O)c3ccc[nH]3)[C@H](C)C[C@H]4C)nc2c1C(=O)O` [Calcimycin], the normalised cell viability under setting [1] amounted to 0.909 ± 0.018; the normalised cell viability under setting [2] was 0.0265 ± 0.002; the normalised cell viability under setting [3] came to 1.01 ± 0.013; the normalised cell viability under setting [4] was found to be 0.0205 ± 0.0037; the normalised cell viability under setting [5] is 0.91 ± 0.036; the normalised cell viability under setting [6] was 0.0377 ± 0.014.

For `NC(CCCCCP(=O)(O)O)C(=O)O` (racemic) [(±)-2-Amino-7-phosphonoheptanoic acid], the normalised cell viability was found to be 0.98 ± 0.012 under setting [1]; 0.9763 ± 0.0025 under setting [2]; 0.9903 ± 0.005 under setting [3]; 0.97 ± 0.013 under setting [4]; 0.9873 ± 0.004 under setting [5]; 0.972 ± 0.0072 under setting [6].
